Consider one compound from the supplement of paper PMC9402605.

± gives the standard deviation of the averaged measurements.

The subject of the assay is Caenorhabditis elegans N2. The assay is described as follows: egg-laying rate relative to DMSO control (M9 buffer background) (fraction of control); higher = more egg-laying. The settings on record: 60 µM, 1 h. As to the method:
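About 20 young-adult wild-type C. elegans (N2) per well in 96-well plates were exposed to 60 uM compound for 1 h at room temperature, either in M9 buffer (to find stimulators) or in 12.3 mM serotonin + 7.7 mM nicotine (NS, to find inhibitors). Eggs per worm per hour were counted by automated imaging and normalised to the mean of proximal DMSO control wells. Values average the primary screen and two retests of the worm-active (wactive) Egl modulators.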
`CCOc1ccc(/C=C/[N+](=O)[O-])cc1` [wact-385] came in with an egg-laying rate of 0.274 ± 0.14.
